Inconclusive results are not listed. Activity calls are given as the source filed them. Unless noted, calls follow the shape of the dose curve; as a rule, active = well fitted curve in either direction with a large enough effect (not every such curve was filed as active); inconclusive = small, poorly fitted or top-dose-only effect, or another doubt; inactive = flat fitted curve, though single readings scatter.

The target of test [1] is Lysosomal acid glucosylceramidase (Homo sapiens) (UniProt P04062). The test can be described thus: Glucocerebrosidase-p2 (AID 348; in the data active = potency below about 10 µM; also: potency is read from the fitted curve at half-maximal effect). The note with it: purified GBA, blue fluorogenic substrate, 40 min. In outline:
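Normal human glucocerebrosidase (0.2 nM) with blue fluorogenic substrate (80 uM final) in citrate/phosphate pH 5.9 with 10mM sodium taurocholate, 0.01% tween-20; 40 min RT, NaOH/glycine stop; fluorescence Ex 365/Em 440; AC50 from a titration from 0.6 nM upwards.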

Test [2] can be described thus: AP1 Signaling Pathway (AID 357).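 Also: ME-180 reporter cells stimulated with EGF at its EC50 level; % is scaled to controls: 0 for no effect and ±100 for the full control effect.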 The conditions noted are these: ME-180 AP-1-bla reporter, EGF-induced, beta-lactamase ratio, 5 h; at 7.69 µM (top of the series) unless noted. In outline:
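In this screen, ME-180 cells in Opti-MEM with 0.5% dialyzed FBS received EC50 EGF and compound titrations for 5 h. AP-1 reporter beta-lactamase was detected via CCF4 ratio, giving AC50 for positive and negative modulators.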

Test [3] can be described thus: NFAT Signaling Pathway (AID 444).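 Also: carbachol stimulus at about its EC50 of 1 µM final; % is scaled to controls: 0 for no effect and ±100 for the full control effect.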 The note with it: Jurkat NFAT-bla M1, carbachol, beta-lactamase ratio, 5 h; at 7.69 µM (top of the series) unless noted. The method in brief: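 Jurkat cells with NFAT-driven β-lactamase reporter and co-expressed M1 receptor, stimulated with carbachol (final 1 uM, ~EC50), compound titration, 5 h at 37 °C. CCF4 loaded 1 h at RT; 460/530 nm ratio gave %activity and AC50.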

Test [4] is described as follows: Stat Signaling Pathway (AID 446).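 Also: ME-180 cervical cancer cells given 40 pM IL-6 alongside compound; SIE-controlled beta-lactamase reporter measured as 460/530 nm FRET emission ratio; % is scaled to controls: 0 for no effect and ±100 for the full control effect.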 The note with it: ME-180 SIE beta-lactamase reporter, IL-6 stimulated, 5 h; at 7.69 µM (top of the series) unless noted. In outline:
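Compound effects on IL-6-induced STAT reporter activity were measured in ME-180 cells. After overnight culture, cells were co-treated with 40 pM IL-6 for 5 hrs before beta-lactamase substrate loading at room temperature.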

In test [5] the target is Glucocorticoid receptor (Homo sapiens) (UniProt P04150). The test can be described thus: GR-EFC Redistribution (AID 451; calls by dose curve; also: potency is read from the fitted curve at half-maximal effect). The note with it: CHO-K1 GR-EFC translocation, beta-gal luminescence, 2 h. In outline: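 CHO-K1 cells expressing nuclear EA and GR-ED fragments of b-gal; compounds titrated up to 46 uM final, 2 h at 37 C. GR nuclear translocation read as complemented b-gal luminescence after 1 h RT detection.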
Chain of Glucocorticoid receptor (Homo sapiens) (P04150 whole entry, looked up, the tested form may be a part): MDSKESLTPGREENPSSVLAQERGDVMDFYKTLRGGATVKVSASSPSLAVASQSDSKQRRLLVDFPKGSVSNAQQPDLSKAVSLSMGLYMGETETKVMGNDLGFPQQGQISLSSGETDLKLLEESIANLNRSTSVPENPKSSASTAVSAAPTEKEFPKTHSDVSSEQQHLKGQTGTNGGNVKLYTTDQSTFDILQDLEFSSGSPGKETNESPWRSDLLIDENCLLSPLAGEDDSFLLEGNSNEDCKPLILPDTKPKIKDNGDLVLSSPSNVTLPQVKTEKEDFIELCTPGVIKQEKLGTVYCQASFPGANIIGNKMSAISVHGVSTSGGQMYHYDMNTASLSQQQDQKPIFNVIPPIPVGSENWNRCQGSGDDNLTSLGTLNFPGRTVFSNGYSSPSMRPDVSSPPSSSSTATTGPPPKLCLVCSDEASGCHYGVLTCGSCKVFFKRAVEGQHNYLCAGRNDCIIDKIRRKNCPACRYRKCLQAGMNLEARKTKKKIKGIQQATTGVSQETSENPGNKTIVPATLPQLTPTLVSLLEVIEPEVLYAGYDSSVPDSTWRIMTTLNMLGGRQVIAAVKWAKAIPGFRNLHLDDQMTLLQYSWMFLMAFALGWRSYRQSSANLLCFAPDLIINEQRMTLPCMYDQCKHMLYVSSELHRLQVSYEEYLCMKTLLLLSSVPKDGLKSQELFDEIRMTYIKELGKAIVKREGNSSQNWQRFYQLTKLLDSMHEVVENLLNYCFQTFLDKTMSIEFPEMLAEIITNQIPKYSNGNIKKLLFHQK

In test [6] the target is 3',5'-cyclic-AMP phosphodiesterase 4B (Homo sapiens) (UniProt Q07343). Put plainly: qHTS Assay for Inhibitors of PDE-IV (AID 607; active = well fitted activation curve with a large enough effect in the main read-out, with a control signal flat, not every such curve was filed as active; also: % of control where 0% means no effect). The note with it: HEK293 ACTOne CNG channel cells, membrane potential fluorescence; series mostly up to 22.9 µM. In outline: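 ACTOne HEK293 cells carry a modified cAMP-gated CNG channel and express endogenous PDE4; plated 1000 cells/well, compounds up to 22.9 uM final. Membrane-potential dye fluorescence (ex 535/em 590) was read; parental cells received 10 uM forskolin + 100 uM RO 20-1724.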
Chain of 3',5'-cyclic-AMP phosphodiesterase 4B (Homo sapiens) (Q07343 whole entry, looked up): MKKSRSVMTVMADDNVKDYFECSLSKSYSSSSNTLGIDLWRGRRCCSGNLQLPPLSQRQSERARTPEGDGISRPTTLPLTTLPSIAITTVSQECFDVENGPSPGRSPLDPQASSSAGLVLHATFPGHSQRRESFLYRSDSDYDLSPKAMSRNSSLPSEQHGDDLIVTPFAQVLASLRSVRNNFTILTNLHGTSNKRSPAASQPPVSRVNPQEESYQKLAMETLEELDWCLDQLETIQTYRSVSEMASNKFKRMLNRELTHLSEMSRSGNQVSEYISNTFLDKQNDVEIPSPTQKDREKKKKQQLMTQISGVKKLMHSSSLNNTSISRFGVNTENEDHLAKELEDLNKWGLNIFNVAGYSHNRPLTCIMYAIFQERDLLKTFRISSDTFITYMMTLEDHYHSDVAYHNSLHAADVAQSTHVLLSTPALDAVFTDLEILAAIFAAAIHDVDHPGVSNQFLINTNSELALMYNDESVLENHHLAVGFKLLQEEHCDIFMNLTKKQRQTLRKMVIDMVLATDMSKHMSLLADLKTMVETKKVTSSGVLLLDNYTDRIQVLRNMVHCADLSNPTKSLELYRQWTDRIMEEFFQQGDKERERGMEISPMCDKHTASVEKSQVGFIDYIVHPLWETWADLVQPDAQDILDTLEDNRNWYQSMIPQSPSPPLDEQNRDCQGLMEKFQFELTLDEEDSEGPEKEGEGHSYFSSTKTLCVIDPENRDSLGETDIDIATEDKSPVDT
(Quantitative high-throughput screening tests each substance at several concentrations.)

A short description of test [7]: qHTS Assay for Lipid Storage Modulators (AID 1519; calls by dose curve). The conditions noted are these: Drosophila S3 cells, BODIPY lipid droplet/cell ratio, laser cytometry, cells loaded with oleic acid; for activity change, negative = inhibition: at 57.5 µM (top of the series). The method in brief:
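Cells seeded at 5,000 per well were treated with compounds over a concentration series and loaded with oleic acid (400 uM, as added). Lipid droplet fluorescence (488 nm excitation, 500-530 nm channel) was read by laser-scanning cytometry and normalized to 20 uM Triacsin C.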

Test [8] in a line: Primary qHTS for small molecule stabilizers of the endoplasmic reticulum resident proteome: Secreted ER Calcium Modulated Protein (SERCaMP) assay (AID 1508630; active = well fitted curve in the direction sought with a large enough effect; an effect the other way counts as inactive or inconclusive; also: % is scaled to controls: 0 for no effect and ±100 for the full control effect). The conditions noted are these: SH-SY5Y GLuc-SERCaMP (Gaussia luciferase released on ER calcium loss) secretion, thapsigargin, luminescence; series mostly up to 38.4 µM. In outline:
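The SH-SY5Y reporter protocol was run at 3 concentrations up to 38.3 uM (primary) or 11 concentrations (follow-up): 16 h compound, 100 nM thapsigargin for 4 h, then extracellular luciferase luminescence.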

Test [9] has as its target Mitogen-activated protein kinase 10 (Mus musculus) (UniProt Q61831). Put plainly: JNK3 AlphaScreen Assay (AID 530). The note with it: JNK3 lysate, c-Jun phosphorylation; series mostly up to 57.1 µM. In outline: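 HepG2 lysate (IL-1b/TNFa pre-activated) + biotin-GST-cJun 1-79 + anti-pSer73 cJun; cpd titration, 15 min RT; ATP 10 uM start; Tris pH 7.6, MgCl2, DTT, vanadate; beads in EDTA buffer; AlphaScreen.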
In general terms: Alpha assays give light when donor and acceptor beads are brought close together.

For test [10], the target named is Cytochrome P450 3A4 (Homo sapiens) (UniProt P08684). Put plainly: qHTS Assay for Inhibitors and Substrates of Cytochrome P450 3A4 (AID 884; active = well fitted curve in the direction sought with a large enough effect; an effect the other way counts as inactive or inconclusive; also: potency is read from the fitted curve at half-maximal effect; nearly all actives have a fitted effect of over 50% in size). The conditions noted are these: recombinant CYP3A4, Luciferin-PPXE luminescence; series mostly up to 57.1 µM. The method in brief: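 Luminescent readout of luciferin produced by CYP3A4 (20 nM) dealkylation of Luciferin-PPXE, 25 uM (its KM). NADPH-driven reaction ran 60 min at RT after 10 min compound preincubation; data scaled to 57 uM ketoconazole as 100% inhibition.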
Chain of Cytochrome P450 3A4 (Homo sapiens) (P08684 whole entry, looked up): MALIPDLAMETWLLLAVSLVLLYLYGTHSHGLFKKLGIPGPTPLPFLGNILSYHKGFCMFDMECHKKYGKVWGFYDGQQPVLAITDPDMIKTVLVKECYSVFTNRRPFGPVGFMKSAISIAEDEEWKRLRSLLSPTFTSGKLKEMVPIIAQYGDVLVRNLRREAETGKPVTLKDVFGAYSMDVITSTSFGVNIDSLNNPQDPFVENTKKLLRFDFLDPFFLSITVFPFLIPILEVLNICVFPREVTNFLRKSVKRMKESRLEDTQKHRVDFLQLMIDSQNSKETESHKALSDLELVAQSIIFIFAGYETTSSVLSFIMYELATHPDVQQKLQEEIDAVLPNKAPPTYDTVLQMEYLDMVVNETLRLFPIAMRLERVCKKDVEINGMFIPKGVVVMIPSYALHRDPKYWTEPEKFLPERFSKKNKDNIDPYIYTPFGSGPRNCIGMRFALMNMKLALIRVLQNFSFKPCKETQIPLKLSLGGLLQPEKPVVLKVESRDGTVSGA

Test [11] has the same target. Put plainly: qHTS Assay for Activators of Cytochrome P450 3A4 (AID 885; active = well fitted curve in the direction sought with a large enough effect; an effect the other way counts as inactive or inconclusive; also: nearly all actives have a fitted effect of over 65% in size; also: potency is read from the fitted curve at half-maximal effect). The conditions noted are these: recombinant CYP3A4, Luciferin-PPXE luminescence, 60 min; series mostly up to 57.1 µM. In outline:
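CYP3A4 activity: Luciferin-PPXE O-dealkylation, 25uM substrate, 200mM KPO4, RT throughout. Read-out is luciferase luminescence; higher values reflect activation.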

For test [12], the target named is Cytochrome P450 1A2 (Homo sapiens) (UniProt P05177). Put plainly: p450-cyp1a2 (AID 410; calls by dose curve; also: potency is read from the fitted curve at half-maximal effect;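 as to activity change, negative = inhibition: -100% = full effect of reference inhibitor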). The note with it: recombinant CYP1A2, luciferin-ME demethylation, luminescence; series mostly up to 57 µM. In outline:
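20nM CYP1A2, 100uM Luciferin-ME (=Km), 100mM KPO4; cpd 10 min RT; +NADPH regen, 60 min RT; stop/detect 20 min; luminescence. Normalized to furafylline 57 uM = full inhibition.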

In test [13] the target is Glucocorticoid receptor (Homo sapiens) (UniProt P04150). Put plainly: GR-GFP Redistribution (AID 450;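 active = compounds whose dose series gives a full or clear partial fitted curve of increased nuclear translocation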; also: potency is read from the fitted curve at half-maximal effect). The note with it: U2OS GR-GFP nuclear translocation, laser cytometry, 2 h.
In test [14] the target is Cytochrome P450 2C19 (Homo sapiens) (UniProt P33261). The test can be described thus: qHTS Assay for Inhibitors and Substrates of Cytochrome P450 2C19 (AID 899; active = well fitted curve in the direction sought with a large enough effect; an effect the other way counts as inactive or inconclusive; also: potency is read from the fitted curve at half-maximal effect; nearly all actives have a fitted effect of over 60% in size). The conditions noted are these: recombinant CYP2C19, luciferin-H EGE luminescence; series mostly up to 57.1 µM. The method in brief: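 5 nM human CYP2C19 with 10uM Luciferin-H EGE (at KM) in 50mM KPO4, compound preincubated 10 min at 37C, then NADPH regeneration for 60 min at 37C. Luciferin read by luminescence after detection reagent; normalized to 57uM ketoconazole as full inhibition.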
Chain of Cytochrome P450 2C19 (Homo sapiens) (P33261 whole entry, looked up): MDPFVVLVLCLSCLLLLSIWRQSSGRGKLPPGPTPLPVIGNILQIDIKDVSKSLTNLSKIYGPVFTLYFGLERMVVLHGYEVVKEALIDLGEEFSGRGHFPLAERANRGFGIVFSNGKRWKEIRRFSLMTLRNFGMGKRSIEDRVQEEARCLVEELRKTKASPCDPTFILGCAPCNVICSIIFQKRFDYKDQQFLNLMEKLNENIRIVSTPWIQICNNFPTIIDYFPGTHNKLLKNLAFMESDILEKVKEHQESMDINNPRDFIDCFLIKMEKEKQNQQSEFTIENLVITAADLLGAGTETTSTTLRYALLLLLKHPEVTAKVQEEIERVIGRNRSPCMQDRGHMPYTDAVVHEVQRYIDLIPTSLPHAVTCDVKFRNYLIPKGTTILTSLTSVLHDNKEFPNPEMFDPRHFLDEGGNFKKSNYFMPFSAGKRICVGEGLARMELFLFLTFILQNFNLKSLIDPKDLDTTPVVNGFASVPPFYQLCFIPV

The nature of test [15]: qHTS Assay for Identification of Small Molecule Agonists for Hypoxia Response Element Signaling Pathway (AID 914; active = well fitted activation curve with a large enough effect in the signal ratio, with a control signal flat, not every such curve was filed as active; the % refers to the signal ratio; also: potency is read from the fitted curve at half-maximal effect). The note with it: ME-180 (cervical carcinoma) HRE-bla reporter, beta-lactamase ratio, CoCl2, 17 h; activation: stronger effect = higher value. The method in brief: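 Reporter activity (beta-lactamase, CCF4 460nm/530nm ratio) in HRE-bla ME-180 cells is recorded after 17 h compound exposure with EC50 CoCl2 at 37 degrees Celsius. AC50 values come from titration data.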

Test [16] concerns the target Ubiquitin carboxyl-terminal hydrolase 1 (Homo sapiens) (UniProt O94782). The test can be described thus: Inhibitors of USP1/UAF1: Pilot qHTS (AID 504865; active = well fitted curve in the direction sought with a large enough effect; an effect the other way counts as inactive or inconclusive;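 also: rhodamine fluorescence freed from ubiquitin-rhodamine substrate followed over time; top concentration of the series differs between compounds; % is scaled to controls: 0 for no effect and ±100 for the full control effect; nearly all actives have a fitted effect of over 35% in size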). The conditions noted are these: purified USP1/UAF1, Ub-rhodamine cleavage fluorescence; series mostly up to 54.9 µM. The method in brief:
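Kinetic fluorescence assay: 1nM USP1/UAF1, 15 min compound preincubation, then 150nM Ub-Rho; 480/540 nm.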

[17] abbreviates: measured here: cell count channel max response.
[18] abbreviates: measured here: lipid channel max response.

Chain of Lysosomal acid glucosylceramidase (Homo sapiens) (P04062 whole entry, looked up): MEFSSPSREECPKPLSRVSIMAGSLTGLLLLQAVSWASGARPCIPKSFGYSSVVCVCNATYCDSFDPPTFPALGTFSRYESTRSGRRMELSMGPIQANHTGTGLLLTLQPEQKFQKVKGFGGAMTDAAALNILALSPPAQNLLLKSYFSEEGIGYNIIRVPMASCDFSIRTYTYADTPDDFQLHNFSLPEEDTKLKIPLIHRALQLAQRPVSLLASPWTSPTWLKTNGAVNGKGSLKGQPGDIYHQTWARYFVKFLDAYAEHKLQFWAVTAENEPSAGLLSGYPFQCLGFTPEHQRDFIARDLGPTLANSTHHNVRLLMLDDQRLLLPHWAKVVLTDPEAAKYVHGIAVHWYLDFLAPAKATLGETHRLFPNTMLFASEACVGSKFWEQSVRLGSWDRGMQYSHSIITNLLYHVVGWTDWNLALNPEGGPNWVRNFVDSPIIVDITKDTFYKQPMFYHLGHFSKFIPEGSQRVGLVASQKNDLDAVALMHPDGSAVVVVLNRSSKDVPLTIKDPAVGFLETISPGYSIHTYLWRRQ
Chain of Cytochrome P450 1A2 (Homo sapiens) (P05177 whole entry, looked up): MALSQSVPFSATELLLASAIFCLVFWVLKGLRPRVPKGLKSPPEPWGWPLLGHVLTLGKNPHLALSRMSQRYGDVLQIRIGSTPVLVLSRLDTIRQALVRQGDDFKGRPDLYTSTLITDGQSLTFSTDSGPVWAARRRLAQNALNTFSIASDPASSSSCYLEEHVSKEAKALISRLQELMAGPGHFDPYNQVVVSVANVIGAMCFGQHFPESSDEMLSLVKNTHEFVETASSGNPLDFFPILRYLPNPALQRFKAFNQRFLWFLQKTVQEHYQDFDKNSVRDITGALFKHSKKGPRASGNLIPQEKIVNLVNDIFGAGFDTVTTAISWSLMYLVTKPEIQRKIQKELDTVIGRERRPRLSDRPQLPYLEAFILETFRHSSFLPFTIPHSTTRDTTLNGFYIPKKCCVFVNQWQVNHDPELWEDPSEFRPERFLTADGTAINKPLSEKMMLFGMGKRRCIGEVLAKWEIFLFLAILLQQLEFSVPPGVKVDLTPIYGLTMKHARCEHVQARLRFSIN
Chain of Ubiquitin carboxyl-terminal hydrolase 1 (Homo sapiens) (O94782 whole entry, looked up): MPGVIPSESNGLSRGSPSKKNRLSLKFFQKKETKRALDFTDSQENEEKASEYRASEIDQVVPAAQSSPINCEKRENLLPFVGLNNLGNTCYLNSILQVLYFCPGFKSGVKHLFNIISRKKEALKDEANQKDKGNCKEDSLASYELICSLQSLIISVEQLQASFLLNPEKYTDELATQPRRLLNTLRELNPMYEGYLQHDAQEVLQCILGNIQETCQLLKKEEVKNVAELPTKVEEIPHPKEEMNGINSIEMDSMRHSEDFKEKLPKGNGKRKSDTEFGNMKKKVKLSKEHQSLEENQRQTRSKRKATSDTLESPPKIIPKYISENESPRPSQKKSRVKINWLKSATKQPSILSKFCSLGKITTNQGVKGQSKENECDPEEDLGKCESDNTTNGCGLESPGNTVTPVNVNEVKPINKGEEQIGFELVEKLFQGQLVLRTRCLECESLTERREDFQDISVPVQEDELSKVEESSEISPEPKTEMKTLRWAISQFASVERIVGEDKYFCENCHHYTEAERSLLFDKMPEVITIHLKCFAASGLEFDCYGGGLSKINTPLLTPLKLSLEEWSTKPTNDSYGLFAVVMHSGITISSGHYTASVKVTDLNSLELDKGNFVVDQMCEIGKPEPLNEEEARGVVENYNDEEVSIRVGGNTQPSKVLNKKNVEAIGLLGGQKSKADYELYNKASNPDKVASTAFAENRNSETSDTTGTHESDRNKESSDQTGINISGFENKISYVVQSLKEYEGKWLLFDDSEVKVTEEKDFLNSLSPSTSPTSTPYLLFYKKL

For the molecule `CC(=O)N1CCC[C@@]2(CCN(Cc3cc(C(F)(F)F)cc(C(F)(F)F)c3)C2)C1`, the figures for the Potency in test [1] and in test [5] were > 11.4 µM (inactive) and > 46 µM (inactive), respectively. The activity change, negative = inhibition is -5.47% (inactive) in [2], 20.4% (inactive) in [3] and 5.56% (inactive) in [7]. In addition, in [4], the activity, negative = inhibition was -6.41% (inactive). Further, the Potency entry in test [6] and in test [8] was “inactive” throughout. Besides, the max response amounted to 8.88% in test [7] (setting [17]) and 18.9% in test [7] (setting [18]).

Turning to `O=C(c1cc(C(F)(F)F)cc(C(F)(F)F)c1)N1CCC[C@@]2(CCN(Cc3nccs3)C2)C1`, the Potency in test [1] was > 11.4 µM (inactive); in [5], > 46 µM (inactive); in test [10] it was 3.16 µM (active). For the same molecule, the figures for the activity change, negative = inhibition in test [2], in test [3] and in test [7] were 4.84% (inactive), -21.5% (inactive) and 1.58% (inactive), respectively. Further, in test [4], the activity, negative = inhibition is -3.68% (inactive). The outcome in test [9] was inactive. Also, the Potency entry in test [6], in test [11] and in test [8] was “inactive” throughout. Further, the max response came out at 26% in test [7] (setting [17]) and 28.9% in test [7] (setting [18]).

Consider `O=C(c1ccco1)N1CCC2(CC1)CCN(c1ncccn1)CC2`, for which the Potency in test [1] is > 11.4 µM (inactive); in [5] it was > 46 µM (inactive). In addition, the activity change, negative = inhibition in [2] is -7.74% (inactive); in test [3], -8.3% (inactive); in [7] it was 5.72% (inactive). Also, in test [4], the activity, negative = inhibition was -7.06% (inactive). In addition, in test [9], the molecule was called inactive. The Potency entry in test [6] and in test [8] was “inactive” each time. The max response worked out at 9.29% in test [7] (setting [17]) and 18.4% in test [7] (setting [18]).

Turning to `CS(=O)(=O)N1CCC2(CCN(C(=O)Nc3cccc(F)c3)CC2)CC1`, the Potency in test [1] is > 11.4 µM (inactive); in [5], > 46 µM (inactive). Further, the results for the activity change, negative = inhibition in test [2], in test [3] and in [7] were -2.81% (inactive), 8.92% (inactive) and 4.55% (inactive), respectively. Also, in test [4], the activity, negative = inhibition was -6.54% (inactive). For the same molecule, the molecule was called inactive in test [9]. Also, the Potency entry in test [6] and in test [8] was “inactive” throughout. For the same molecule, the max response is 4.7% in [7] (setting [17]) and 11.5% in [7] (setting [18]).

For the molecule `O=C(c1csnn1)N1CCC2(CC1)CN(C(c1ccccc1)c1ccccc1)C2`, the Potency in test [1] was > 11.4 µM (inactive); in test [5] it was > 46 µM (inactive); in [11] it was 10 µM (active). For the same molecule, the activity change, negative = inhibition in [2] was 3.92% (inactive); in [7], 3.78% (inactive). Also, the Potency result in test [12], in [6] and in test [8] was “inactive” each time. Moreover, the activity, negative = inhibition in test [4] is -0.642% (inactive). Moreover, in [9], the call was inactive. Besides, the max response in test [7] (setting [17]) came out at 18.7%; in test [7] (setting [18]) it was 24.2%.

`Cc1noc(C)c1-c1ccc2ncnc(NCc3cccnc3)c2c1`: the Potency in test [1] is > 11.4 µM (inactive); in [12], 0.316 µM (active); in test [13] it was > 46 µM (inactive); in test [5] it was > 46 µM (inactive); in test [10], 2.51 µM (active); in [14], 0.02 µM (active). In addition, in [15], the Potency was 3.16 µM (active). Besides, the activity change, negative = inhibition in test [2] was 26.4% (inactive); in test [7] it was -3.3% (inactive). Besides, the molecule was called inactive in [9]. Also, the Potency entry in test [6], in test [11], in [16] and in test [8] was “inactive” throughout. Moreover, the results for the max response in test [7] (setting [17]) and in [7] (setting [18]) were 10.5% and 6%, respectively.

For the origin of these results see PubChem BioAssay (NCATS).
